Records with an inconclusive call do not appear. Calls of active or inactive are those of the source. Unless noted, the call rests on the fitted dose curve; in most records, active means well fitted curve in the direction sought with a large enough effect; inconclusive means small, poorly fitted or top-dose-only effect, or another doubt; inactive means no such curve, though single readings can be large; an effect the other way counts as inactive or inconclusive.

The target of test [1] is Thioredoxin reductase 1, cytoplasmic (Rattus norvegicus) (UniProt O89049). The test can be described thus: qHTS Assay for Substrates of Mammalian Selenoprotein Thioredoxin Reductase 1 (TrxR1) (AID 488772).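 Further: NADPH fluorescence in the first read after selenite addition and not the 8 min delta; series mostly up to about 57 µM; 0% is about no effect; a drop in NADPH fluorescence below the no-compound background marks a TrxR1 substrate.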 An outline of the steps:
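Quantitative HTS in Tris-HCl buffer at pH 7.5 with EDTA and Tween-20, using rat TrxR1, 400 uM NADPH and 400 uM selenite (final). A fall in initial NADPH fluorescence relative to background marked substrate behaviour.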

The target is the same in test [2]. In words: qHTS Assay for Inhibitors of Mammalian Selenoprotein Thioredoxin Reductase 1 (TrxR1) (AID 488773).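 Further: drop in NADPH fluorescence over an 8 min run after selenite addition; series mostly up to about 57 µM; on the % scale 0 is the no-effect control and ±100 the full control effect; nearly all actives have a fitted effect of over 40% in size.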 Conditions: Potency: inhibition. An outline of the steps:
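Steps: enzyme (90 nM) plus NADPH (400 uM final), 5 min at ~22 deg C; compound added, 15 min; selenite (400 uM final) added; fluorescence followed for 8 min. Concentration-response curves derived from the normalized delta values.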

The target in test [3] is Flap endonuclease 1 (Homo sapiens) (UniProt P39748). In words: qHTS Validation Assay for the Inhibitors of Human Flap endonuclease 1 (FEN1) (AID 488816). Further: on the % scale 0 is the no-effect control and ±100 the full control effect. An outline of the steps: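 Readings taken at 0 and 15 min after starting the reaction with 50 nM (final) substrate supplied the signal. Compounds had first sat with 10 nM FEN1 reagent for 15 min at room temperature. Values come from Hill-equation concentration-response fits.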
(In general: Quantitative high-throughput screening tests each substance at several concentrations.)

Test [4] has as its target M-phase phosphoprotein 8 (Homo sapiens) (UniProt Q99549). In words: qHTS Validation Assay for Inhibitors for MPP8 Chromodomain Interactions with Methylated Histone Tails (AID 488949).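 Further: AlphaScreen signal from MPP8 chromodomain bound to biotinylated H3K9me3 peptide; top concentration of the series differs between compounds; on the % scale 0 is the no-effect control and ±100 the full control effect; nearly all actives have a fitted effect of over 55% in size.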 An outline of the steps: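 AlphaScreen proximity signal from streptavidin donor and Ni-chelate acceptor beads (10 ug/mL each) reported binding of MPP8 to trimethyl-K9 H3(1-18) peptide, both at 50 nM. The complex formed 30 min before a 30 min compound exposure at room temperature, in PBS pH 7.4.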

In test [5] the target is Chromobox protein homolog 1 (Homo sapiens) (UniProt P83916). In words: qHTS Validation Assay for Inhibitors of HP1-beta Chromodomain Interactions with Methylated Histone Tails (AID 488953).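 Further: loss of AlphaScreen luminescence from HP1-beta binding biotinylated H3K9me3 peptide; series mostly up to about 110 µM; on the % scale 0 is the no-effect control and ±100 the full control effect; nearly all actives have a fitted effect of over 50% in size.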 An outline of the steps:
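HP1-beta (50 nM) was preincubated 30 min at room temperature with biotinylated H3(1-18)K9me3 peptide (50 nM) in PBS pH 7.4, 0.01% Tween-20, then with compounds 30 min. AlphaScreen signal was read after streptavidin donor/nickel chelate acceptor beads (10 ug/mL final).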

The target in test [6] is Methanococcus maripaludis chaperonin (MmCpn) (UniProt Q6LX38). In words: High-Throughput Screening for Modulators of Cytosolic Chaperonin Activity: MmCpn Primary Screen (AID 488978).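 Further: 50 nM MmCpn enzyme hydrolysing 30 µM ATP at 37 °C; 0% is about no effect.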 An outline of the steps: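 ATPase activity of 50 nM MmCpn was assayed with 30 uM ATP, 10 minutes at 37C, after a 5 min compound preincubation at room temperature. ADP production was read as HTRF emission at 590 and 665 nm.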

Test [7] concerns the target Transient receptor potential cation channel subfamily V member 1 (Homo sapiens) (UniProt Q8NER1). The test can be described thus: HTS Assay for Compounds that Act as Enhancers of the Vanilloid Receptor 1 (AID 488979). Further: 0% is about no effect. An outline of the steps: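 Calcium influx kinetics via Fluo-8 (480/520 nm) in TRPV1-expressing cells, 2000/well cultured overnight at 35.5C. Compound-alone read 3 min (agonist phase), followed by EC20 capsaicin challenge for 2 min (enhancer phase).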

Test [8] has as its target Thyrotropin receptor (Homo sapiens) (UniProt P16473). The test can be described thus: qHTS Assay for Antagonists of the Thyroid Stimulating Hormone Receptor (AID 488980). Further: series mostly up to about 58 µM; 0% is about no effect. An outline of the steps: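 Inhibition of cAMP raised by EC80 TSH (4 nM final) was read by HTRF, with lysate cAMP competing against cAMP-d2 for cryptate antibody after 30 min at room temperature. The cells were transfected HEK293 held in phosphodiesterase inhibitor RO 20-1724 at 70 uM.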

Test [9] deals with D(1A) dopamine receptor (Homo sapiens) (UniProt P21728). The test can be described thus: HTS Assay for Allosteric Agonists of the Human D1 Dopamine Receptor: Primary Screen for Agonists (AID 488981). Further: potency means the concentration at half of the fitted maximal effect. On activation: 0% is about no effect. An outline of the steps:
(§1)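 Calcium flux in an inducible, force-coupled HEK293 Trex D1 line (overnight at 30 C): agonist mode is the 180 s kinetic read after compound; potentiator mode is the following 180 s read after dopamine at EC20.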

Test [10] has the same target. The test can be described thus: HTS Assay for Allosteric Agonists of the Human D1 Dopamine Receptor: Primary Screen for Antagonists (AID 488983).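 Further: calcium flux response to an EC80 dopamine challenge measured with no-wash dye; nearly all actives have a fitted effect of over 65% in size.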 Further: potency means the concentration at half of the fitted maximal effect. An outline of the steps:
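Tetracycline-induced HEK293 T-REx cells expressing force-coupled D1 were plated overnight at 30 C, dye-loaded for calcium, and read kinetically. Compounds were pinned in, then an EC80 dopamine challenge followed after 180 s to reveal antagonism.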

The target in test [11] is ATPase family AAA domain-containing protein 5 (Homo sapiens) (UniProt Q96QE3). In words: Validation screen for small molecules that inhibit ELG1-dependent DNA repair in human embryonic kidney (HEK293T) cells expressing luciferase-tagged ELG1 (AID 493107). Further: nearly all actives have a fitted effect of over 70% in size. Further: potency means the concentration at half of the fitted maximal effect. An outline of the steps: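 HEK293T cells expressing luciferase-tagged ELG1 were co-treated with 5-fluorouridine and compound or DMSO for 16 hr at 37 °C, 5% CO2. Luciferase activity was then read with ONE-Glo after 30 min at room temperature; suppressed signal indicates blocked ELG1 function.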

Test [12] can be described thus: qHTS for Inhibitors of Cell Surface uPA Generation: Validation Assay (AID 493164).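 Further: RAW 264.7 macrophage cells exposed to compound for 18 h; 0% is about no effect.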 An outline of the steps:
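RAW 264.7, 4000 cells/well, o/n plating; cpd 7-pt 1:5 dilution 2.45 nM–38.3 uM final; 18 h, 37 C/5% CO2; ATP-Lite, 5 s luminescence exposure.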

Test [13] can be described thus: Validation screen for small molecules that induce DNA re-replication in SW480 colon adenocarcinoma cells (AID 504364). Further: 0% is about no effect. An outline of the steps:
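SW480 cells seeded at 250 per well were exposed to compound or DMSO for 48 hr at 37 C, 5% CO2, then stained with Hoechst for 40 min. DNA content per nucleus was imaged (405 nm ex, 500-530 nm em).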

A short description of test [14]: Validation screen for small molecules that induce genotoxicity in human embryonic kidney (HEK293T) cells expressing luciferase-tagged ELG1 (AID 493106). Further: potency means the concentration at half of the fitted maximal effect. An outline of the steps:
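HEK293T cells expressing luciferase-tagged ELG1 were exposed to compound or DMSO vehicle for 16 hr at 37 °C, 5% CO2. Genotoxic stress raises ELG1 levels, so increased luciferase signal after ONE-Glo addition and 30 min at room temperature marks hits.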

Test [15] concerns the target Thyrotropin-releasing hormone receptor (Homo sapiens) (UniProt P34981). In words: qHTS for Small Molecule Agonists and Allosteric Enhancers of Human TRH Receptor: Validation Screen for Agonists (AID 493127;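 active means calcium activation more than 3 SD above the typical response in the agonist read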;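 further: intracellular calcium rise by fluo-8 fluorescence before TRH EC20 addition; 0% is about no effect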). The settings on record: TRH receptor agonist cell assay; at 2 µM; stronger effect = higher value. An outline of the steps:
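TRHR-expressing cells were plated overnight in serum-containing medium, then loaded with fluo-8 calcium dye at room temperature for 30 min–1.5 h. After a 10 s baseline, compound was pin-transferred and calcium fluorescence (ex 480/em 530) read kinetically for agonist response.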

Test [16] can be described thus: Nrf2 qHTS screen for inhibitors: Validation (AID 493153; active means well fitted inhibition curve with a large enough effect in the main read-out, with a control signal flat, not every such curve was filed as active). Conditions: Potency: luciferase luminescence; viability change: measured here: cytotoxicity max response. An outline of the steps:
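A549 cells carrying an ARE-driven firefly luciferase reporter, in 5% FBS OPTI-MEM, were treated with compounds in concentration-response for 18-24 h at 37°C. Viability was read by CellTiter-Fluor fluorescence, then Nrf2 activity by luciferase luminescence.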

In test [17] the target is D(1A) dopamine receptor (Homo sapiens) (UniProt P21728). In words: HTS Assay for Allosteric Agonists of the Human D1 Dopamine Receptor: Primary Screen for Potentiators (AID 488982). Further: 0% is about no effect. An outline of the steps: as §1
Test [18] deals with Galactokinase (Homo sapiens) (UniProt P51570). The test can be described thus: qHTS Validation Assay for Inhibitors of Human Galactokinase (GALK) (AID 493189). Further: 0% is about no effect. An outline of the steps:
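Inhibition was measured as remaining ATP, detected by luciferase luminescence after a 1 h room-temperature reaction. Final conditions: 5 nM GALK, 100 uM galactose, 35 uM ATP, pH 8.0 HEPES buffer.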

D(1A) dopamine receptor (Homo sapiens), sequence (P21728 whole entry, looked up): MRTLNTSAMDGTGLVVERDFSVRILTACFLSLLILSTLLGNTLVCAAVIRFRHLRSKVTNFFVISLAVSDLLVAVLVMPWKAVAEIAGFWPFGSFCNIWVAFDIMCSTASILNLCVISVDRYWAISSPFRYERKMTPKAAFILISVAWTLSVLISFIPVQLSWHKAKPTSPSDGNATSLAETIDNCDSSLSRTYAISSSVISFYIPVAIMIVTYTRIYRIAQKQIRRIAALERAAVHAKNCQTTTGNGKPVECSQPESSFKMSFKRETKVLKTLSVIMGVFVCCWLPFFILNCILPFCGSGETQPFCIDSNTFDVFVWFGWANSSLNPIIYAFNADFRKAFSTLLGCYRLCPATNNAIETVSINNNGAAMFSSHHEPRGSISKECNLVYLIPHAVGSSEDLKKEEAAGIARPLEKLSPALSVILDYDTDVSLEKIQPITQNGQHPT
Thyrotropin-releasing hormone receptor (Homo sapiens), sequence (P34981 whole entry, looked up): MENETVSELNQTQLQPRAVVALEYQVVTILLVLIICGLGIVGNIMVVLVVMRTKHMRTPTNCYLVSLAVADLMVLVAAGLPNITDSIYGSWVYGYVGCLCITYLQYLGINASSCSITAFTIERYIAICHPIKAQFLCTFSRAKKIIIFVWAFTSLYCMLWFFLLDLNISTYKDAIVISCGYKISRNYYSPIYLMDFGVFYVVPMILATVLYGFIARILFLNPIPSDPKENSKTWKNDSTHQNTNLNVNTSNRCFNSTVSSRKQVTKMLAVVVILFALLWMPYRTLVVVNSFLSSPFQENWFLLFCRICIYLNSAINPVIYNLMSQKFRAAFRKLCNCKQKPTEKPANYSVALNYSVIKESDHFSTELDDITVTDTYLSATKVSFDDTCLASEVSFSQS
Flap endonuclease 1 (Homo sapiens), sequence (P39748 whole entry, looked up): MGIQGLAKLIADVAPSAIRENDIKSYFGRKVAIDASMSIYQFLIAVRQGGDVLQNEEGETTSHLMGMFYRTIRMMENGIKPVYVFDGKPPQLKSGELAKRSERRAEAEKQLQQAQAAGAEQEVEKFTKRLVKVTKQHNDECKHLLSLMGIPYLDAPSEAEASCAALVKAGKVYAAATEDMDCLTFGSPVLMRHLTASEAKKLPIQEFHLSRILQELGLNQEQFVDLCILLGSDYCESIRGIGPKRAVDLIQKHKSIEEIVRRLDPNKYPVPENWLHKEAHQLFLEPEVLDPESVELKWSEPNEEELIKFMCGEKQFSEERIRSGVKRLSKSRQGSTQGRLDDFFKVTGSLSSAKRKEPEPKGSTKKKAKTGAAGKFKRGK
Thioredoxin reductase 1, cytoplasmic (Rattus norvegicus), sequence (O89049 whole entry, looked up): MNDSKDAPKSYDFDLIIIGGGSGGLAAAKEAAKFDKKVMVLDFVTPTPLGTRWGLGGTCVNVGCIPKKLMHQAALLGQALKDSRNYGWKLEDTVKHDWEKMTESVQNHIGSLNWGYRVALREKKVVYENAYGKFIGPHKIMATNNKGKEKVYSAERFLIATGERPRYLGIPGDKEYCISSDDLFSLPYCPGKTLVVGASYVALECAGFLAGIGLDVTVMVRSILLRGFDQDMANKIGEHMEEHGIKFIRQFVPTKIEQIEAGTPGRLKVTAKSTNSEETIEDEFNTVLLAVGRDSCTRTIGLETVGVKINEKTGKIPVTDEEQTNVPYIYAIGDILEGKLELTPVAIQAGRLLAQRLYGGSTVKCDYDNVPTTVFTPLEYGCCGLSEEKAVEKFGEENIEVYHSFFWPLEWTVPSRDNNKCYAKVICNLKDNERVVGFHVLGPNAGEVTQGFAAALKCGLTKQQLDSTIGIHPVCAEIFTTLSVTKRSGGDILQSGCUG
Chromobox protein homolog 1 (Homo sapiens), sequence (P83916 whole entry, looked up): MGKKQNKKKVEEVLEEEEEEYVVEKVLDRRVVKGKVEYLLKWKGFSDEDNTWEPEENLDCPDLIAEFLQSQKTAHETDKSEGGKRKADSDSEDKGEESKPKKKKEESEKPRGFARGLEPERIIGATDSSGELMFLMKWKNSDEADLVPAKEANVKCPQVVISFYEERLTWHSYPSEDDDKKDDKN
Methanococcus maripaludis chaperonin (MmCpn), sequence (Q6LX38 1-543): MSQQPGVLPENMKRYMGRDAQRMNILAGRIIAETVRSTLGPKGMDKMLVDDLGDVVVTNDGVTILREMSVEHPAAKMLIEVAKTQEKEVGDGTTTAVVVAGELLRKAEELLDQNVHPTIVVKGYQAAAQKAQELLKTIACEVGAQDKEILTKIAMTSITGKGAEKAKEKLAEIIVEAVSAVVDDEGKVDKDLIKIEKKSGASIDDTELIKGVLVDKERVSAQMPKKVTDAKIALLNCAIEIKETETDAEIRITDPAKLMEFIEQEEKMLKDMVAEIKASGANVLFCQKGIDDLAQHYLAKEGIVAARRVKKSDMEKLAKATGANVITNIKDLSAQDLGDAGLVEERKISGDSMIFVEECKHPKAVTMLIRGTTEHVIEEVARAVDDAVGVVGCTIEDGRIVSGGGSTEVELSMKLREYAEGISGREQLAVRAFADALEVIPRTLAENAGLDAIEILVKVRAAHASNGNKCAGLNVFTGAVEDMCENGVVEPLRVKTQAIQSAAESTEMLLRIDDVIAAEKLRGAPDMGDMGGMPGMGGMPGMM
Thyrotropin receptor (Homo sapiens), sequence (P16473 whole entry, looked up): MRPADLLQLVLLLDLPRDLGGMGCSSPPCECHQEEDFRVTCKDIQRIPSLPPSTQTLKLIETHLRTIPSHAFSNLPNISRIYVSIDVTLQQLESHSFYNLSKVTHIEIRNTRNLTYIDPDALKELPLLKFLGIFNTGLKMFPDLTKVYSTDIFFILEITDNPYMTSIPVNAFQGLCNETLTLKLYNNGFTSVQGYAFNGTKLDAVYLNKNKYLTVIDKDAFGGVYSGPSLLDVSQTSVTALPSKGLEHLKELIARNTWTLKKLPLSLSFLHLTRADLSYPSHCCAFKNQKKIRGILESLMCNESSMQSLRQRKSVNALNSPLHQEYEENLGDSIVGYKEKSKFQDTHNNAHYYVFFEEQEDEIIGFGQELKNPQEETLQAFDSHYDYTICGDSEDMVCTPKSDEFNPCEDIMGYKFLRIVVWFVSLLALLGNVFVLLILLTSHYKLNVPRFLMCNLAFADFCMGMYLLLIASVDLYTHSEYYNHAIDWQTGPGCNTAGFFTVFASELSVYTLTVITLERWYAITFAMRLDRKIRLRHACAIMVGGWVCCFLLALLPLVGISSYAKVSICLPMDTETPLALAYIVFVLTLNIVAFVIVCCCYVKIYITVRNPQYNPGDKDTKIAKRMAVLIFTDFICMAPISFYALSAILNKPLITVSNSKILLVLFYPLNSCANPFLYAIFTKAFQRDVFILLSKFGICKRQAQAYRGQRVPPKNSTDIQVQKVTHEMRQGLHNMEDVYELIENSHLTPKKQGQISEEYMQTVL
M-phase phosphoprotein 8 (Homo sapiens), sequence (Q99549 whole entry, looked up): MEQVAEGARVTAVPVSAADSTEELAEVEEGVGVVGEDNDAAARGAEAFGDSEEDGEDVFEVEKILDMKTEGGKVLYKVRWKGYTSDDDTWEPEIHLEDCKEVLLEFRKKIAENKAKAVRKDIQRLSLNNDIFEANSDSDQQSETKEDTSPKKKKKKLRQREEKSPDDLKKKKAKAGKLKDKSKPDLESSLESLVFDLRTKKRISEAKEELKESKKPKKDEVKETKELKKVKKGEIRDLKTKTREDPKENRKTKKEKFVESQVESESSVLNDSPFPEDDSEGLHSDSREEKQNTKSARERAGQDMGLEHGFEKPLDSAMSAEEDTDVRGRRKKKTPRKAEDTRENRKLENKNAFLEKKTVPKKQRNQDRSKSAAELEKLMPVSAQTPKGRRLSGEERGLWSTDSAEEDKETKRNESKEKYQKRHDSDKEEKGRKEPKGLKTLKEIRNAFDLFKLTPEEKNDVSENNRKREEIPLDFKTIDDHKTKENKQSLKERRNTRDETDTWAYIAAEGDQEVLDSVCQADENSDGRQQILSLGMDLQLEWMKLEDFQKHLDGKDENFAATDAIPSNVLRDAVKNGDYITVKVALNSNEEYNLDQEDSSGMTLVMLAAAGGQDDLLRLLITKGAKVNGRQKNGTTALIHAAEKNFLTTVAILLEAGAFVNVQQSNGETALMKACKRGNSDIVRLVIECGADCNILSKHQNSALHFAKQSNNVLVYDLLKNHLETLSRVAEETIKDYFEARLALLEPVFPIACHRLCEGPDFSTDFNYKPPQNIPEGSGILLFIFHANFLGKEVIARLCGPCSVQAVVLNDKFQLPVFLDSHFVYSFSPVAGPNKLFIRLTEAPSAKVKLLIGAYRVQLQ
Transient receptor potential cation channel subfamily V member 1 (Homo sapiens), sequence (Q8NER1 whole entry, looked up): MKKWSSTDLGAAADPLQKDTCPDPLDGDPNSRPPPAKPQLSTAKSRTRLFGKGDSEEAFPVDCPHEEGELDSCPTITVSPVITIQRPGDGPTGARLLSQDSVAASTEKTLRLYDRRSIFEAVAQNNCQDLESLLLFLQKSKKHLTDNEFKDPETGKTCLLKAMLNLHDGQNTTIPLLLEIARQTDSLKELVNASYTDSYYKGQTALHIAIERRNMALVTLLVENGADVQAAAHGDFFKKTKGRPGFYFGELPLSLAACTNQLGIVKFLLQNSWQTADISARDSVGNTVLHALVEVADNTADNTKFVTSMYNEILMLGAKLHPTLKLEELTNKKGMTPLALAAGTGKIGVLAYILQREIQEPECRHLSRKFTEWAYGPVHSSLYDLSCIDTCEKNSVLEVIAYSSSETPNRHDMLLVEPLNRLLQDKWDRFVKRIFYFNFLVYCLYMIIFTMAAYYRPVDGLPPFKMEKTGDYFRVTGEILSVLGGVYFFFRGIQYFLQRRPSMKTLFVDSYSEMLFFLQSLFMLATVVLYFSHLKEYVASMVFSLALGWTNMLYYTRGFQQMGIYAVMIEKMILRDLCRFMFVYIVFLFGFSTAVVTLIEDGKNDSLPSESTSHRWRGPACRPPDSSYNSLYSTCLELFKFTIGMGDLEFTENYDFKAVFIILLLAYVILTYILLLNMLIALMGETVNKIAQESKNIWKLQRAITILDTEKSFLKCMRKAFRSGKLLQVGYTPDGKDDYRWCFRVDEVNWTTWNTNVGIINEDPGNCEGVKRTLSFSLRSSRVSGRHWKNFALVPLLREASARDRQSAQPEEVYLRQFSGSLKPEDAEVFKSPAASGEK

On to `c1cnc2c(c1)ccc1cccnc12`, for which the Potency result in [1], in test [2], in test [3], in [4], in test [5] and in [9] was “inactive” in each case. Also, the Potency result in test [10] and in test [13] was “inactive” in each case. For the same compound, the result in [6], in [7], in [8] and in [12] was inactive. Also, the Potency in test [11] was 6.51 µM (active).
As to `C[C@@H](CN1CCC(Cc2ccccc2)CC1)[C@@H](O)c1ccc(O)cc1`, the Potency result in test [1], in test [2], in [3], in [4], in [5] and in test [9] was “inactive” each time. Besides, the Potency entry in test [14], in test [11], in test [16] and in test [13] was “inactive” throughout. In addition, the outcome in [6], in test [7], in test [8] and in [12] was inactive. Also, the Potency in test [10] was 14.1 µM (active). In addition, in [15], the activation is 2.75% (inactive). In addition, the viability change in [16] came to 8.45%.
`COc1cc(SC)ccc1C(=O)N1CCC(Cc2ccccc2)CC1`: the Potency entry in test [1], in test [2], in test [3], in test [4], in [5] and in [9] was “inactive” each time. In addition, the Potency entry in test [17], in test [10], in test [14], in test [11] and in test [16] was “inactive” throughout. Further, the compound was classed as inactive in test [6] and in test [12]. Further, the viability change in [16] was 1.59%.
Turning to `Cn1cc(C2=C(c3ccc(Cl)cc3Cl)C(=O)NC2=O)c2ccccc21`, the Potency result in test [1], in test [2], in test [3], in [4], in test [5] and in test [10] was “inactive” each time. For the same compound, the Potency result in test [14], in test [16] and in test [13] was “inactive” in each case. In addition, the compound was classed as inactive in test [6], in test [8] and in test [12]. Further, the Potency in test [9] was 14.1 µM (active). In addition, in [15], the activation was 29.6% (inactive). Further, the viability change in test [16] was -10.9%.
For the compound `CCCN(CC1CC1)c1nc(C)nc(Nc2c(Cl)cc(Cl)cc2Cl)c1Cl`, the Potency result in test [1], in [2], in [3], in test [4], in test [5] and in [9] was “inactive” each time. The Potency result in [17], in test [10], in test [14], in test [11], in [16] and in test [13] was “inactive” in each case. In addition, the result in test [6], in test [7], in [8] and in test [12] was inactive. In addition, the activation in test [15] is -7.44% (inactive). The viability change in test [16] worked out at 7.51%.
In the case of `CCNC(=O)[C@H]1O[C@@H](n2cnc3c(N)nc(NCCc4ccc(CCC(=O)O)cc4)nc32)[C@H](O)[C@@H]1O`, the Potency result in test [1], in test [2], in test [3], in [4], in test [5] and in [9] was “inactive” throughout. Further, the Potency entry in [17], in [10], in test [14], in test [11] and in test [16] was “inactive” each time. Further, the result in test [6] was inactive. In test [16], the viability change turned out to be 0.951%.
As to `Fc1cccc(/C=N/N=C/c2cccc(F)c2)c1`, the Potency entry in test [1], in [2], in test [3], in [4], in test [5] and in test [9] was “inactive” in each case. The Potency result in [16], in test [18] and in [13] was “inactive” throughout. The compound was called inactive in test [6], in test [7], in test [8] and in test [12]. Further, the Potency in test [14] is 23.1 µM (active). In [15], the activation was -7.56% (inactive). In addition, in test [16], the viability change came to 1.98%.
Regarding `O=C1NC(O)=NC1(c1ccccc1)c1ccccc1`, the Potency entry in test [1], in [2], in [3], in [4], in test [5] and in test [9] was “inactive” each time. Also, the Potency result in test [17], in test [10], in test [14], in [11], in test [18] and in test [13] was “inactive” in each case. The outcome in test [7] and in test [8] was inactive. In test [15], the activation was 0.125% (inactive).

(Values after PubChem BioAssay (NCATS).)
